The full list was thinned out, with hits kept by preference.
ROMK primary: ROMK potassium channel modulators, primary screen, cell-based, thallium flux, MLSMR library; ATP-sensitive inward rectifier potassium channel 1 (Homo sapiens), P48048; Tet-inducible ROMK, thallium flux fluorescence; actives lie on both sides; B-score at 10 µM; 130,000 compounds, 2% hits;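 active means signal ratio slope over the read window, or its plate-corrected B-score, at least 3 SD from the plate mean, either direction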;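 further: B-score of the F/F0 ratio slope over 7 to 12 s after thallium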
Target sequence (P48048 whole entry, looked up): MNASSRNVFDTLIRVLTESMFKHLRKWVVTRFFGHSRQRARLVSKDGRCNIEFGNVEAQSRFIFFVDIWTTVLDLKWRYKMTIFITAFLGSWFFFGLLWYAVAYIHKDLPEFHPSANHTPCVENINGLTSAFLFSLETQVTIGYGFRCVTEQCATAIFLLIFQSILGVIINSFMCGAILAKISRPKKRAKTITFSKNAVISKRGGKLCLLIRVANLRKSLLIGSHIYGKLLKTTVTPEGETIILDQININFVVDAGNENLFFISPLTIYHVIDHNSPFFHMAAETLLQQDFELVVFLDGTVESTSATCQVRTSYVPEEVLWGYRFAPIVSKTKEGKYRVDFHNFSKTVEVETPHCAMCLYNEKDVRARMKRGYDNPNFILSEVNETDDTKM
INS promoter inh: inhibitors of insulin promoter-driven GFP, primary screen, imaging, TRM-6 cells (human fetal islet line), eGFP reporter, cell count. reporter expression induced with tamoxifen. 130,000 compounds, 0.9% hits. inhibition, % at 2 µM;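 active means inhibition above the mean plus 3 SD, with well images judged a real hit on visual review, cut at about 60% in these data, passing the limit was not always enough; inconclusive means inhibition over the cutoff but images rejected on review; inactive means inhibition not above the cutoff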
HSV replic up: enhancers of HSV replication in host cells, fold increase, host cell viability; HSV replication augmentation in cells; maximum fold increase; 220,000 compounds, 0.005% hits; in the data active means maximum fold increase above about 1.5; inconclusive means no clear call, values can overlap the other calls; tested in PC3 cells
Ins promoter up: insulin promoter activators in MIN6 cells, imaging, high-content screening, mouse beta cells; 190,000 compounds, 0.3% hits; MIN6 insulin promoter-GFP reporter; stronger effect = higher value; z-score at 5 µM;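 active means z-score above 3 at 5 µM with at least 500 cells counted in the well; inconclusive means wells under 500 cells, flagged as cytotoxic or low count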
TbHK1 inh: Trypanosoma brucei hexokinase 1 inhibitors, primary screen, biochemical, G6PDH-coupled NADH absorbance, MLSCN library; recombinant TbHK1, G6PDH-coupled NADH A340; inhibition, % at 10 µM; 220,000 compounds, 0.11% hits;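 active means inhibition of 50% or more in the single-dose primary screen; inactive means inhibition below 50%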
ROMK retest: ROMK channel modulator hit retest, confirmation, cell-based, thallium flux, duplicate, resupplied hits. normalized thallium flux (F/F0 slope) at 10 µM. 3,000 compounds, 54% hits. fluorescence ratio; stronger effect = lower value. shares compounds with ROMK primary. AID 1917, 2009;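 active means Flux at 10 µM at least 3 SD below or above vehicle control mean in one or both replicates; inconclusive means no clear call, values can overlap the other calls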
* = called active by the depositor.

For CC1CCCN(c2ccc([N+](=O)[O-])cc2C(=O)c2ccccc2)C1 (stereo not given) the results were ROMK primary 2.28, INS promoter inh -350.0, HSV replic up inactive, TbHK1 inh 11.7 and ROMK retest 0.0903.
`CCOc1cc(C2C(C#N)=C(N)OC(C)=C2C(C)=O)cc(Br)c1O` (stereo not given) gave ROMK primary -1.28, INS promoter inh 25.9, HSV replic up inactive, Ins promoter up -0.25 and TbHK1 inh -4.0.
O=C(c1ccc2nc[nH]c2c1)N1CCc2ccccc2C1 was read as ROMK primary 0.0758, HSV replic up inactive, Ins promoter up -0.12 and TbHK1 inh -1.0.
For O=C1/C(=C/c2cccnc2)CC/C1=C\c1cccnc1 the results were ROMK primary -0.0398, INS promoter inh -60.0, HSV replic up inactive and TbHK1 inh -40.5.
Cc1ccc2cc(CN(Cc3ccc4c(c3)OCO4)Cc3nnnn3Cc3ccco3)c(=O)[nH]c2c1C was read as ROMK primary -4.15*, INS promoter inh -44.4, HSV replic up inactive, Ins promoter up -0.16, TbHK1 inh -8.7 and ROMK retest inconclusive.
COc1cc(C2CC(=O)c3cnc(NC(=O)COc4ccccc4)nc3C2)cc(OC)c1OC (stereo not given) was read as ROMK primary 0.903, HSV replic up inactive, Ins promoter up -0.02 and TbHK1 inh -2.9.
Screening CN1CC(=O)N(CC(=O)Nc2cc(Cl)cc(Cl)c2)C1=O returned ROMK primary -0.434, HSV replic up inactive, Ins promoter up -0.01 and TbHK1 inh -0.2.
For Cc1ccc(C)c(Nc2nc3nonc3nc2N2CCOCC2)c1 the results were ROMK primary -3.51*, INS promoter inh -25.0, Ins promoter up -0.28, TbHK1 inh -29.3 and ROMK retest inconclusive.
`O=C(C1CCN(S(=O)(=O)c2cccc3cccnc23)CC1)N1CCN(c2ccccc2)CC1` gave INS promoter inh -10.0, HSV replic up inactive, Ins promoter up -1.38 and TbHK1 inh -4.2.
Screening NC/C(=N\O)c1ccc(Cl)cc1Cl returned ROMK primary -4.5*, INS promoter inh 46.7, HSV replic up inactive, Ins promoter up -0.7, TbHK1 inh -3.6 and ROMK retest 0.0561*.
For CCOc1cccc(-c2csc(C3COc4ccccc4O3)n2)c1 (stereo not given) the results were ROMK primary -0.0457, HSV replic up inactive, Ins promoter up 0.06 and TbHK1 inh -0.6.
COc1ccc(C2SCCN2C(=S)Nc2cccc(Cl)c2)cc1 (stereo not given) was read as HSV replic up inactive, Ins promoter up 0.28 and TbHK1 inh -0.4.
For Cc1cccc(NC(=S)NC(C)C(c2ccccc2)N2CCN(C)CC2)c1C (stereo not given) the results were HSV replic up inactive, Ins promoter up -1.28 and TbHK1 inh 7.4.
`CN(C)CCNC(=O)/C(=C/c1ccc(-c2cccc(Cl)c2)o1)NC(=O)c1ccccc1` gave ROMK primary -3.65*, INS promoter inh 18.5, HSV replic up inactive, Ins promoter up -0.66, TbHK1 inh -27.8 and ROMK retest 0.0559*.
Screening O=C(NCCN1C(=O)CSC1=O)C1CC(=O)N(c2ccccc2)C1 (stereo not given) returned ROMK primary 0.912*, INS promoter inh 0.0, HSV replic up inactive, Ins promoter up -0.11, TbHK1 inh -4.5 and ROMK retest 0.0806.
For CCOc1ccccc1NC(=O)/C(C#N)=C/c1c(C)nn(-c2ccc(F)cc2)c1Cl the results were INS promoter inh 18.9, HSV replic up inactive, Ins promoter up 0.26 and TbHK1 inh -5.5.
For Cc1cc(OCC(=O)N(C)C2CCCCC2)ccc1Cl the results were HSV replic up inactive, Ins promoter up -0.36 and TbHK1 inh -0.8.
For CCN1CCc2c(C#N)c(N3CCCCC3)nc(NCc3ccccc3)c2C1 the results were ROMK primary -2.57*, INS promoter inh -10.7, HSV replic up inactive, Ins promoter up -1.08, TbHK1 inh -9.3 and ROMK retest 0.0655*.
Screening CCC(C)(C)NC(=O)C(c1cccn1C)N(C(=O)Cn1nnc2ccccc21)c1ccc(OC)cc1OC (stereo not given) returned ROMK primary -3.55*, INS promoter inh -169.8, HSV replic up inactive, TbHK1 inh -8.4 and ROMK retest 0.0511*.
Screening CC(C)(C)C(=O)c1cnc(Nc2ccccc2Cl)s1 returned ROMK primary 5.41*, INS promoter inh -53.6, HSV replic up inactive, Ins promoter up -0.06, TbHK1 inh -27.8 and ROMK retest 0.0903.
For CCn1c(=O)c2c3c(sc2n2c(=S)[nH]nc12)CCC3 the results were ROMK primary 2.34*, INS promoter inh -20.0, HSV replic up inactive, Ins promoter up -0.18, TbHK1 inh 8.5 and ROMK retest 0.0787.
`COc1ccc(OC)c(-c2cc(C(=O)Nc3c(C)nn(Cc4ccc(Cl)cc4)c3C)no2)c1` gave ROMK primary -2.59*, INS promoter inh -30.0, Ins promoter up -1.05, TbHK1 inh -23.5 and ROMK retest 0.0647*.
Screening COCCOC(=O)c1c(NC(=O)CN2c3ccccc3CC2C)sc(C(N)=O)c1C (stereo not given) returned ROMK primary 2.19*, HSV replic up inactive, Ins promoter up -1.02, TbHK1 inh -4.5 and ROMK retest inconclusive.
Screening COc1ccccc1-n1cnc2cc(NCc3ccco3)ccc21 returned ROMK primary 7.9*, HSV replic up inactive, Ins promoter up -1.67, TbHK1 inh 1.1 and ROMK retest 0.0877.
`CCOc1ccccc1CNS(=O)(=O)c1ccc2[nH]c(=O)sc2c1` gave ROMK primary -3.51*, HSV replic up inactive, TbHK1 inh 2.3 and ROMK retest 0.0746.
Screening CCNC(=O)C1CC(=O)N(CCCc2ccccc2)C(=Nc2ccccc2)S1 (stereo not given) returned HSV replic up inactive, Ins promoter up 0.89 and TbHK1 inh 0.8.
Screening O=C(OCCN1C(=O)c2ccccc2C1=O)c1ccco1 returned INS promoter inh 58.6, HSV replic up inactive and TbHK1 inh -3.8.
COC(=O)C1C(O)=C(C=NC2CCCCC2)C(=O)CC1(C)C (stereo not given) was read as INS promoter inh 50.0, HSV replic up inactive, Ins promoter up 1.25 and TbHK1 inh 7.2.
O=C(c1ccc(Br)cc1)c1cc([N+](=O)[O-])ccc1N1CCOCC1 was read as ROMK primary 4.47*, HSV replic up inactive, Ins promoter up 0.28, TbHK1 inh -8.2 and ROMK retest 0.0961.
C[n+]1c2n(c3ccccc31)N=C(c1cc(C(C)(C)C)c(O)c(C(C)(C)C)c1)CS2 was read as ROMK primary -5.54*, INS promoter inh 11.1, HSV replic up inactive, Ins promoter up inconclusive, TbHK1 inh -8.0 and ROMK retest 0.0388*.
Screening COc1ccc(C(=O)c2no[n+]([O-])c2C(=O)c2ccc(OC)cc2)cc1 returned INS promoter inh 18.2, HSV replic up inactive, Ins promoter up -0.05, TbHK1 inh 8.3 and ROMK retest inconclusive.

Screens deposited in PubChem by several laboratories.
